Laboratory results as given in PubChem BioAssay AID2314 (National Center for Advancing Translational Sciences (NCATS), 2010).
Among all 300,000 compounds or so, about 37,000 (12%) were called active. This excerpt belongs to a sample that is enriched for actives. Unmarked numbers belong to inactive results. Cut-off read from the data, not from the text of the source: active = max response mostly above about 13% (no sharp cut-off); inactive = mostly below about 14%.

Assay: Cycloheximide Counterscreen for Small Molecule Inhibitors of Shiga Toxin; note: read at 38.3 µM for the half of the compounds with a filed dose; 0% is about no effect
Details: cell reporter, cycloheximide protein synthesis inhibition counterscreen; stronger effect = higher value

Point of comparison: COc1cc(-c2nn3c(-c4cccc(C)c4)nnc3s2)cc(OC)c1OC, max response -2.72%. Against it:
- C=CCNC(=S)N1CCN(CCN=Cc2c(C)[nH]n(-c3ccc([N+](=O)[O-])cc3)c2=O)CC1 — higher, -1.17%
- CCO[C@H]1OC(C(=O)Nc2ccccc2)=C[C@@H](C2CC2)[C@@H]1CCCO — higher, -1.4%
- C[C@]1(C(=O)NCCc2c[nH]c3ccccc23)C=C[C@@H](Cc2ccccc2)N1C(=O)c1ccccc1 — higher, 11.9%
- Cc1ccc(N2C(=O)C3C(c4ccccc4)(C2=O)C3(c2ccccc2)c2ccccc2)cc1 (configuration not stated) — lower, -4.14%
- c1ccc(-c2cc(-c3nnc4sc(-c5ccccn5)nn34)[nH]n2)cc1 — higher, 5.86%
- CCC(=O)N(Cc1cc2cc(OC)ccc2[nH]c1=O)c1ccccc1C — higher, -0.76%
- COc1ccc(N(Cc2cc3cc(OC)ccc3[nH]c2=O)S(C)(=O)=O)cc1 — higher, -1.64%
- CC(=O)c1ccc(S(=O)(=O)N2CCC(Oc3ccc(-n4cnnn4)cc3)CC2)cc1 — lower, -8.92%
- N#Cc1c(Cl)nc(-c2cccnc2)nc1-c1ccccc1 — higher, -2.59%
- S=C(Nc1cccnc1)Nc1ccccn1 — higher, -1.56%
- CCOC(=O)c1cnc(-n2nc(C)cc2C)nc1NNc1cc(C)nc(-c2ccccc2)n1 — higher, -1.88%
- COc1ccc(C=Nc2cccc3ncccc23)cc1 — higher, 5.61%
- COc1ccc(/C=N/NS(=O)(=O)c2ccc(NC(C)=O)cc2)cc1 — higher, -2.62%
- COc1ccc(/C=N/Nc2nc(-c3ccc(C)cc3)c(C#N)c(=O)[nH]2)cc1 — higher, -2.53%
- COc1ccc(/C=N/OCC(=O)N(Cc2ccccc2)c2ccccc2C(=O)O)cc1 — higher, -1.3%
- Cc1cccc(NC(=O)C2CCN(C(=O)NC3CCCCC3)CC2)c1 — lower, -6.02%
- Cc1ccc2cc(CCNC(=O)c3c(-c4ccccc4Cl)noc3C)c(=O)[nH]c2c1 — lower, -3.51%
- Cc1c2cnn(CC(=O)NCc3ccccn3)c(=O)c2c(C)n1Cc1ccc(Cl)cc1 — lower, -3.5%
- COCc1cc(=O)oc2cc(NS(=O)(=O)c3ccc(C)cc3)ccc12 — higher, 2.21%
- CCOC(=O)Cc1csc(SCc2cc(=O)oc3cc(O)ccc23)n1 — higher, -1.72%
- CCCNC(=O)CSc1nc(Cc2ccccc2)nc2ccccc12 — lower, -5%
- COc1ccc(C)cc1Nc1nc(-c2c(C)[nH]c3ccccc23)cs1 — higher, 11.4%
- CCn1c(-c2cc(OC)ccc2OC)csc1=Nc1c(C)n(C)n(-c2ccccc2)c1=O — higher, -0.97%
- CC(C)(C)N(Cc1ccccc1)C(=O)COC(=O)CCc1c[nH]c2ccccc12 — higher, -0.22%
- COc1cc(CN2CCC(n3nccc3NC(=O)CCCc3ccccc3)CC2)ccc1O — higher, -1.56%
- COc1ccc(CN2CCC(n3nccc3NC(=O)CCCc3ccccc3)CC2)cc1C — lower, -6.15%
- CCn1cc(CN2CCC(n3nccc3NC(=O)CCCc3ccccc3)CC2)c(C)n1 — higher, -2.15%
- Cc1ccc(CN2CCC(n3nccc3NC(=O)CCCc3ccccc3)CC2)o1 — higher, 2.06%
- CCC(C(=O)OC)n1cnc2scc(-c3ccc(C)cc3)c2c1=O (configuration not stated) — higher, 0.506%
- COc1ccc(N2C(=O)C3C(C2=O)C(C(=O)c2ccccc2)N2CCCC32)cc1 (configuration not stated) — higher, 2.35%
- O=C(NCc1ccccc1Cl)c1ccc2c(=O)n(CC3CCCO3)c(=S)[nH]c2c1 (configuration not stated) — higher, -1.12%
- CCCC[C@@H]1CN=C(N)N1CCc1cc(C(F)(F)F)cc(C(F)(F)F)c1 — lower, -4.84%
- CC[C@H](C)[C@H](NC(=O)[C@H](CCCNC(=N)N)NC(=O)[C@H](CCCNC(=N)N)NC(=O)[C@H](CC(C)C)NC(=O)[C@H](Cc1ccccc1)NC(=O)CNC(=O)CNC(=O)[C@@H](N)Cc1ccc(O)cc1)C(=O)N[C@@H](CCCNC(=N)N)C(=O)N1CCC[C@H]1C(=O)N[C@@H](CCCCN)C(=O)N[C@@H](CC(C)C)C(=O)N[C@@H](CCCCN)C(=O)N[C@@H](Cc1c[nH]c2ccccc12)C(=O)N[C@@H](CC(=O)O)C(=O)N[C@@H](CC(N)=O)C(=O)N[C@@H](CCC(N)=O)C(=O)O — lower, -3.93%
- O=C(Cn1ccc2cc(S(=O)(=O)N3CCCC3)ccc21)NCc1ccccc1 — higher, 12.1%
- C=CCOc1ccc(/C=C2\SC(=S)N(CCC(=O)O)C2=O)cc1 — lower, -2.97%
- O=C(C1CCN(S(=O)(=O)c2ccc(Br)s2)CC1)N1CCN(C2CCCCC2)CC1 — higher, 3.94%
- COc1cc(OC)c(-n2cc(-c3ccc(Cl)cc3)[nH]c2=O)cc1Cl — higher, 0.883%
- Cc1cc(C)nc(SC2CCCCC2NS(=O)(=O)c2ccc(Cl)cc2)n1 (configuration not stated) — higher, -1.57%
- CC(C(=O)NCC1CCCCC1)N(C)Cc1cccc(Cl)c1 (configuration not stated) — lower, -4.34%
- CN(Cc1ccccc1)C(=O)c1cccc(C(=O)N(C)Cc2ccccc2)c1 — lower, -3.47%
- COC(=O)c1cc(S(=O)(=O)Nc2ccc(C)c(F)c2)c[nH]1 — higher, 1.38%
- COc1ccc(C(=O)N2CCCN(C)CC2)c(OC)c1 — higher, -2.16%
- COc1ccc(C(=O)NCc2nnc(SCC(=O)NC3=NCCS3)n2C)cc1 — higher, -2.2%
- O=C(NC1=NCCS1)[C@H](Cc1ccccc1)N1C(=O)c2ccccc2C1=O — lower, -2.74%
- COc1ccc(Cc2nnc(NC(=O)Cc3cccs3)s2)cc1 — higher, 12.7%
- COc1cccc(OC)c1C(=O)Nc1nnc(C(C)C)s1 — higher, -1.98%
- CC(NC(=O)COc1ccccc1)C(=O)NC1=NCCS1 (configuration not stated) — higher, 4.07%
- COc1ccc(NC(=O)c2cc(-c3cc(OC)c(OC)c(OC)c3)nc3ccccc23)c(OC)c1 — lower, -6.98%
- COc1ccc(Cc2nnc(NC(=O)c3cc(OC)c(OC)c(OC)c3)s2)cc1OC — lower, -3.75%
- CCN1C(=S)N[C@@H](c2cccc(C(F)(F)F)c2)C(C(=O)OC)=C1C — lower, -8.93%
- COC(C(=O)Nc1ccc(S(=O)(=O)Nc2ccc(C)c(C)c2)cc1)c1ccccc1 (configuration not stated) — higher, -1.18%
- CS(=O)(=O)c1sc(C(=O)NC(=S)Nc2ccc(OC(F)(F)F)cc2)c2c1C=CCC2 — higher, 1.1%
- CCOC(=O)c1ccccc1N1C(=O)C2Sc3[nH]c(=O)sc3C(/C=C/c3ccccc3)C2C1=O (configuration not stated) — higher, -1.12%
- CC(C)(C)NCCCOc1ccc(Cl)cc1C(C)(C)C — lower, -3.93%
- O=C(CSc1ccccn1)Nc1nc2c(ccc3ccccc32)s1 — higher, 15%
- CC(=O)NCCC(=O)Nc1cc(S(=O)(=O)N2CCCCC2)ccc1Oc1cccc(C)c1 — lower, -3.52%
- Cc1cccc(C(=O)N2CCC(c3nc4ccccc4s3)CC2)c1 — lower, -3.16%
- O=C(c1cccs1)N1CCC(c2nc3ccccc3s2)CC1 — higher, -1.42%
- Cc1[nH]c(C)c(S(=O)(=O)N2CCN(c3cccc(C(F)(F)F)c3)CC2)c1C(=O)N1CCCC1 — lower, -5.38%
- C=C1CCN(Cc2ccc(OC)cc2)S(=O)(=O)c2ccccc21 — higher, 12.8%
- CCOc1ccc(N2CC(C(=O)NCc3ccccn3)CC2=O)cc1 (configuration not stated) — lower, -11.6%
- CC1CCN(c2ccc(C(=O)NCc3ccc4c(c3)OCO4)cc2[N+](=O)[O-])CC1 — lower, -5.58%
- CCc1ccc(NC(=O)CN2CCC(C(=O)c3ccc(OC)cc3)CC2)cc1 — lower, -4.07%
- Cc1ccc(C2CN(C)CC2C(=O)c2ccc(F)cc2)cc1 (configuration not stated) — lower, -3.61%
- CC(C)(C)C(=O)CN1C2=NCCN2c2ccccc21 — higher, -2.32%
- CCc1ccc(NC(=O)Cn2nnc(C(=O)NCc3ccc4c(c3)OCO4)c2N)cc1 — lower, -3.61%
- Cc1ccc(-c2nc(CSCC(=O)NC3CCN(Cc4ccccc4)CC3)c(C)o2)cc1 — lower, -6.12%
- CCCCn1c(N)c(N(CCOC)C(=O)c2oc3ccc(OC)cc3c2C)c(=O)[nH]c1=O — lower, -2.73%
- Cc1cc(S(=O)(=O)Nc2ccc(C(=O)NCC(c3ccco3)N3CCCC3)cc2)ccc1F (configuration not stated) — higher, 0.909%
- COc1cc(C(=O)N[C@@H](C)C(=O)NCc2ccco2)cc(OC)c1OC — higher, -1.35%
- COc1cc(C(=O)NC(=S)NCc2ccco2)cc(OC)c1OC — higher, 2.82%
- Cc1c(C(=O)NCCN(C)C)oc2ccc(S(=O)(=O)N3CCCC3)cc12 — higher, 2.66%
- COc1cccc(OCC(O)CNC(=O)c2oc3c(C)c(C)ccc3c2C)c1 (configuration not stated) — lower, -4.29%

With CCOc1cccc(-c2nn3c(-c4ccccn4)nnc3s2)c1 the max response was 22.6% (active).
For COc1ccc2[nH]c(=O)c(CNc3ccc(C)c(C)c3)cc2c1, the max response was 15% (active).
With COc1ccc(/C=N/Nc2ccccc2C(=O)O)cc1 the max response was 38.9% (active).
In the case of COc1ccc(/C=N/Nc2nc3ccccc3c(=O)[nH]2)cc1, the max response is reported as 43.2% (active).
In the case of Cc1ccc2c(CSc3nncs3)cc(=O)oc2c1, the max response is reported as 26.8% (active).
With CN=c1scc(-c2cc(OC)ccc2OC)n1/N=C/c1c(C)[nH]c2ccccc12 the max response was 15.1% (active).
For CC(=O)N[C@@H](C)C(=O)N1CCC(n2nccc2NC(=O)CCCc2ccccc2)CC1, the max response was 24.6% (active).
For CC(=O)NCC(=O)N1CCC(n2nccc2NC(=O)CCCc2ccccc2)CC1, the max response was 26.3% (active).
With CC(c1ccccn1)N(C)C(=O)c1ccc2nc(Cc3cccc(Cl)c3)oc2c1 (configuration not stated) the max response was 52.7% (active).
With COc1ccc(C(=O)Nc2nncs2)c(OC)c1 the max response was 34.6% (active).
With O=C(NC1=NCCS1)c1ccc(Cl)s1 the max response was 66.8% (active).
With COc1ccc(Cc2nnc(NC(=O)c3ccc(OC)cc3OC)s2)cc1 the max response was 31.5% (active).
In the case of COc1ccc(C(=O)NC2=NCCS2)c(OC)c1, the max response is reported as 32.6% (active).
With c1ccc2sc(C3CCCNC3)nc2c1 (configuration not stated) the max response was 30.8% (active).
In the case of COc1ccc(C(=O)C2CN(C)CC2C(=O)c2ccc(OC)cc2)cc1 (configuration not stated), the max response is reported as 19% (active).
With Cc1c(C(=O)NCC(c2ccco2)N2CCCC2)oc2ccc(Cl)cc12 (configuration not stated) the max response was 37.1% (active).
For COc1ccc2oc(C(=O)NCC(Cc3ccccc3)N(C)C)c(C)c2c1 (configuration not stated), the max response was 12% (active).
In the case of COc1ccc2oc(C(=O)NCc3ccco3)c(C)c2c1, the max response is reported as 31.4% (active).
